# Measurements taken from PubChem BioAssay (EPA / NIEHS).
# “And” between values parts separate entries of the source, which are not always exact repeats. Equal values may be shown once. Inconclusive results are not listed. The source made the active and inactive calls. Rule for the calls, unless noted: active = hit-call score of the fitted dose curve at least 0.9, where 1 is the maximum; inactive = score below 0.9.
# What was measured:
# [1] = read-out: Pyruvate Dehydrogenase Kinase 4 (PDK4), PDK4 (gene 5166); test: LTEA_HepaRG_PDK4: Life Technologies and Expression Analysis (LTEA) Assay for Pyruvate Dehydrogenase Kinase 4 (PDK4) using HepaRG (AID 2283525); conditions: mRNA level, 48 h; actives raise or lower the signal
# Method in brief: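 HepaRG (human liver line), 48 h chemical exposure, 8-pt half-log CRC top 100 uM, 0.5% DMSO vehicle, duplicates. Readout: TaqMan qRT-PCR of PDK4 mRNA, housekeeping-normalized; gain/loss fit relative to DMSO baseline.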
# [2] = read-out: NAD(P)H dehydrogenase [quinone] 1 (NQO1), NQO1 (gene 1728); test: LTEA_HepaRG_NQO1: Life Technologies and Expression Analysis (LTEA) Assay for NAD(P)H dehydrogenase [quinone] 1 (NQO1) using HepaRG (AID 2283526); conditions: mRNA level, 48 h; actives raise or lower the signal
# Method in brief: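 Transcript induction or suppression is quantified by qRT-PCR in human HepaRG liver cells dosed for 48 hours. Eight half-log concentrations topping at 100 uM are used, with 0.5% DMSO as vehicle and baseline.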
# [3] = read-out: Nuclear factor erythroid 2-related factor 2 (Homo sapiens) (UniProt Q16236); test: LTEA_HepaRG_NFE2L2: Life Technologies and Expression Analysis (LTEA) Assay for Nuclear factor erythroid 2-related factor 2 (NFE2L2) Transcription Factor using HepaRG (AID 2283527); conditions: mRNA level, 48 h; actives raise or lower the signal;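 for outcome: TaqMan qRT-PCR transcript level normalised to ACTB GAPDH and POLR2A housekeeping genes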
# Method in brief: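 HepaRG, 48 h dosing, 8-pt half-log series from 100 uM in 0.5% DMSO, duplicates. Read-out: NFE2L2 mRNA by qRT-PCR (ACTB/GAPDH/POLR2A normalization). Bidirectional curve fit vs DMSO baseline.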
# [4] = read-out: Signal transducer and activator of transcription 3 (Homo sapiens) (UniProt P40763); test: LTEA_HepaRG_STAT3: Life Technologies and Expression Analysis (LTEA) Assay for Signal transducer and activator of transcription (STAT3) using HepaRG (AID 2283529); conditions: mRNA level, 48 h; actives raise or lower the signal
# Method in brief: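 HepaRG, 48 h exposure, 8-pt half-log series (top 100 uM), 0.5% DMSO vehicle, duplicates. Readout: STAT3 transcript by Fluidigm qRT-PCR, housekeeping-normalized; bidirectional fit vs DMSO baseline.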
# [5] = read-out: solute carrier (SLCO1B1), SLCO1B1 (gene 10599); test: LTEA_HepaRG_SLCO1B1: Life Technologies and Expression Analysis (LTEA) Assay for solute carrier (SLCO1B1) using HepaRG (AID 2283530); conditions: mRNA level, 48 h; actives raise or lower the signal
# Method in brief: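 SLCO1B1 transcript levels were quantified by TaqMan qRT-PCR using three housekeeping genes for normalization. This followed 48 h chemical exposure (100 uM top, half-log, 8 points, 0.5% DMSO) of HepaRG liver cells, with gain or loss fitted relative to DMSO.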
# [6] = read-out: sulfotransferase 2A1 (SULT2A1), SULT2A1 (gene 6822); test: LTEA_HepaRG_SULT2A1: Life Technologies and Expression Analysis (LTEA) Assay for sulfotransferase 2A1 (SULT2A1) using HepaRG (AID 2283531); conditions: mRNA level, 48 h; actives raise or lower the signal
# Method in brief: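 Expression change of SULT2A1, by qRT-PCR with three housekeeping-gene normalization, was scored bidirectionally versus DMSO. Cells: differentiated HepaRG, dosed in duplicate for 48 h across 8 points, highest 100 µM, half-log dilution, 0.5% DMSO.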
# [7] = read-out: Transforming Growth Factor (TGFA), TGFA (gene 7039); test: LTEA_HepaRG_TGFA: Life Technologies and Expression Analysis (LTEA) Assay for Transforming Growth Factor (TGFA) using HepaRG (AID 2283532); conditions: mRNA level, 48 h; actives raise or lower the signal
# Method in brief: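 qRT-PCR read-out of TGFA transcript, normalized to three housekeeping genes, fitted bidirectionally against 0.5% DMSO baseline. Human HepaRG cultures received chemicals for 48 h at eight half-log concentrations, top 100 uM.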
# [8] = read-out: Transforming Growth Factor (TGFB1), TGFB1 (gene 7040); test: LTEA_HepaRG_TGFB1: Life Technologies and Expression Analysis (LTEA) Assay for Transforming Growth Factor (TGFB1) Transporter using HepaRG (AID 2283533); conditions: mRNA level, 48 h; actives raise or lower the signal
# Method in brief: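 TGFB1 transcript measured by qRT-PCR with normalisation to three housekeeping genes (ACTB, GAPDH, POLR2A); human HepaRG line treated in duplicate for 48 hr with an 8-point series topping at 100 uM, 0.5% DMSO vehicle, bidirectionally fitted.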
# TIMP1, TIMP1 (gene 7076) = test: LTEA_HepaRG_TIMP1: Life Technologies and Expression Analysis (LTEA) Assay for TIMP1 using HepaRG (AID 2283534); conditions: mRNA level, 48 h; actives raise or lower the signal
# Method in brief: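 Bidirectional change in TIMP1 transcript versus 0.5% DMSO, measured by TaqMan qRT-PCR with three housekeeping genes for normalization. HepaRG human liver cells dosed 48 h in duplicate, top concentration 100 uM with half-log dilutions.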
# [9] = read-out: Tumor necrosis factor receptor 1 (TNFRSF1A), TNFRSF1A (gene 7132); test: LTEA_HepaRG_TNFRSF1A: Life Technologies and Expression Analysis (LTEA) Assay for Tumor necrosis factor receptor 1 (TNFRSF1A) using HepaRG (AID 2283535); conditions: mRNA level, 48 h; actives raise or lower the signal
# Method in brief: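 mRNA measured by qRT-PCR (TaqMan, Fluidigm arrays) against ACTB/GAPDH/POLR2A housekeepers after 48 h chemical exposure of HepaRG cells. Top concentration 100 uM, half-log 8-point series, duplicates; vehicle 0.5% DMSO, both fit directions.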
# [10] = read-out: Thyroid Hormone Responsive (THRSP), THRSP (gene 7069); test: LTEA_HepaRG_THRSP: Life Technologies and Expression Analysis (LTEA) Assay for Thyroid Hormone Responsive (THRSP) using HepaRG (AID 2283536); conditions: mRNA level, 48 h; actives raise or lower the signal
# Method in brief: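 qRT-PCR read-out (Fluidigm TaqMan), housekeeping-normalized (ACTB/GAPDH/POLR2A). HepaRG, 48 h chemical exposure, 8-pt half-log series from 100 uM in 0.5% DMSO, duplicates. Bidirectional curve fit vs 0.5% DMSO baseline.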
# [11] = read-out: Cellular tumor antigen p53 (Homo sapiens) (UniProt P04637); test: LTEA_HepaRG_TP53: Life Technologies and Expression Analysis (LTEA) Assay for Tumor Protein P53 (TP53) using HepaRG (AID 2283537); conditions: mRNA level, 48 h; actives raise or lower the signal
# Method in brief: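 Gain or loss of TP53 mRNA signal is scored relative to 0.5% DMSO after 48 h chemical treatment of HepaRG liver cells, tested in duplicate at eight half-log concentrations up to 100 uM.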
# [12] = read-out: UDP glucuronosyltransferase (UGT1A1), UGT1A1 (gene 54658); test: LTEA_HepaRG_UGT1A1: Life Technologies and Expression Analysis (LTEA) Assay for UDP glucuronosyltransferase (UGT1A1) using HepaRG (AID 2283538); conditions: mRNA level, 48 h; actives raise or lower the signal
# Method in brief: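 Cells are plated, cultured 48 h, switched to serum-free induction medium, then dosed 48 h at eight concentrations (max 100 uM, 0.5% DMSO). RNA is isolated and UGT1A1 expression measured by qRT-PCR; changes versus DMSO are fitted in both directions.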
# [13] = read-out: UDP glucuronosyltransferase (UGT1A6), UGT1A6 (gene 54578); test: LTEA_HepaRG_UGT1A6: Life Technologies and Expression Analysis (LTEA) Assay for UDP glucuronosyltransferase (UGT1A6) using HepaRG (AID 2283539); conditions: mRNA level, 48 h; actives raise or lower the signal
# Method in brief: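 Expression was quantified by TaqMan qRT-PCR on Fluidigm arrays with ACTB/GAPDH/POLR2A normalization and bidirectional fitting against 0.5% DMSO. HepaRG cells (~100,000/well) were treated in duplicate for 48 h at eight half-log concentrations up to 100 uM in serum-free induction medium.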
# [14] = read-out: X-box binding protein 1 (XBP1), XBP1 (gene 7494); test: LTEA_HepaRG_XBP1: Life Technologies and Expression Analysis (LTEA) Assay for X-box binding protein 1 (XBP1) using HepaRG (AID 2283540); conditions: mRNA level, 48 h; actives raise or lower the signal
# Method in brief: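 XBP1 transcript by qRT-PCR (housekeeping-normalized: ACTB, GAPDH, POLR2A) after 48 h chemical treatment of HepaRG cells, 8-point half-log series topping at 100 uM, vehicle 0.5% DMSO. Gain and loss of signal fitted relative to DMSO.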
# [15] = LTEA_HepaRG_LDH_cytotoxicity: Cytotoxicity Assessment in the Life Technologies and Expression Analysis (LTEA) Assay (AID 2283563; active = hit-call score of the fitted dose curve at least 0.9, where 1 is the maximum;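 for AC50: LDH activity released into spent culture medium as a marker of cell death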)
# Method in brief: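 LDH release into culture medium read after 48 h chemical treatment of HepaRG cells. Duplicate wells, eight-point half-log series topping at 100 uM, 0.5% DMSO vehicle and baseline.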
# [16] = ATG_XTT_Cytotoxicity: Cytotoxicity Assessment in the Attagene TRANS-FACTORIAL HepG2 Assay (AID 2283584; active = hit-call score of the fitted dose curve at least 0.9, where 1 is the maximum;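 for AC50: cells exposed to compound for 24 h before reading; active means loss of viability signal versus DMSO baseline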)
# Method in brief: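 Viability endpoint from XTT after 24 h chemical exposure of reporter-transfected human HepG2 liver cells; signal loss fitted relative to DMSO negative control.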
# [17] = TOX21_p53_BLA_p2_viability: Viability Assessment in the Tox21 HCT-116 p53 Agonism Beta-lactamase Assay, Phase 2 (AID 2283591; active = hit-call score of the fitted dose curve at least 0.9, where 1 is the maximum;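 note: compound exposure lasted 16 h at 37 °C; actives lower the ATP signal meaning cytotoxicity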)
# Method in brief: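 HCT116 p53-bla cells, 4000/well, dosed after 5 h plating (217-fold dilution of DMSO stocks) and incubated 16 h at 37C. Viability taken as cellular ATP by CellTiter-Glo luminescence after 30 min RT; signal loss marks cytotoxicity.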
# [18] = molecular target: Cellular tumor antigen p53 (Homo sapiens) (UniProt P04637); test: TOX21_p53_BLA_p2_ratio: Tox21 HCT-116 p53 Agonism Beta-lactamase Assay, Ratio, Phase 2 (AID 2283592; active = hit-call score of the fitted dose curve at least 0.9, where 1 is the maximum)
# Method in brief: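 Read-out is the blue/green (460/530 nm, 405 nm excitation) ratio after 2 h CCF4-AM loading, fitted as gain versus DMSO. Compounds, pinned at 217-fold dilution from DMSO stocks, stayed 16 h on HCT-116 beta-lactamase reporter cells seeded 5 h earlier.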
# Chain of Nuclear factor erythroid 2-related factor 2 (Homo sapiens) (Q16236 whole entry, looked up): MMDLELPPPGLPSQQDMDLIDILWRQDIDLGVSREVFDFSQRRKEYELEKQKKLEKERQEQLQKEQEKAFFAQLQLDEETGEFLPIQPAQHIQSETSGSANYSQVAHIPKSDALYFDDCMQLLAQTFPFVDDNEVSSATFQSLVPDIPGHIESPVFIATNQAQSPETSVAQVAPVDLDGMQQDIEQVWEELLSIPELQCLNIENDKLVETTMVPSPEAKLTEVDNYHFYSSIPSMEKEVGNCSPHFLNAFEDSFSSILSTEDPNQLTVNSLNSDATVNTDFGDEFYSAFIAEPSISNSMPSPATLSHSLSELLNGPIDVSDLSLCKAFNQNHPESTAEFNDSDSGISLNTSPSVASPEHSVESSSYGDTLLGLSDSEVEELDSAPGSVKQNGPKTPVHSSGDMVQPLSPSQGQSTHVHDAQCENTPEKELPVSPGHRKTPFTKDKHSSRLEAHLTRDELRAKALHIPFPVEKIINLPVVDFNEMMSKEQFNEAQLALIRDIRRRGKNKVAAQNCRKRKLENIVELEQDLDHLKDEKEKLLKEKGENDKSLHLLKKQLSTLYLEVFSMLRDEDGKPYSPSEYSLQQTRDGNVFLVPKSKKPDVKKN
# Chain of Signal transducer and activator of transcription 3 (Homo sapiens) (P40763 whole entry, looked up): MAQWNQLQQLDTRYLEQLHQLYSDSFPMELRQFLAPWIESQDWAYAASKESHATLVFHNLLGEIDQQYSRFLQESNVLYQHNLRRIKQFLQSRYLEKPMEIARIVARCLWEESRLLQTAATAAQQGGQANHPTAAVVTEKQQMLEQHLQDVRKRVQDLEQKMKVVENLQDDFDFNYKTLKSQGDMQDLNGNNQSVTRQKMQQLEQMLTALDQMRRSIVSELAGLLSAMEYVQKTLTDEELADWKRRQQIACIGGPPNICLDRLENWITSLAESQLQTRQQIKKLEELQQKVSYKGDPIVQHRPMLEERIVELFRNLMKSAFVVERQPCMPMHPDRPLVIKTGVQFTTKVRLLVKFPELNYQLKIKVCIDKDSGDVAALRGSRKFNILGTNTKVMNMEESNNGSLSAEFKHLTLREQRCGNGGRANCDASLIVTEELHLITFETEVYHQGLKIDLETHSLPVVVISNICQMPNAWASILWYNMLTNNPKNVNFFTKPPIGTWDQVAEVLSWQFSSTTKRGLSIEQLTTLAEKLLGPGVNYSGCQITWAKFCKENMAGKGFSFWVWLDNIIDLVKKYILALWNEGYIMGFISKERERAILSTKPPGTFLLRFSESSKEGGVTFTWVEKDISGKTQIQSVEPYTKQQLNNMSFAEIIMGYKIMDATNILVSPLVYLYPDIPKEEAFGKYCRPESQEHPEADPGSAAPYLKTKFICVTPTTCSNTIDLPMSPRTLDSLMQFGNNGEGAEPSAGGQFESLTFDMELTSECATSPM
# Chain of Cellular tumor antigen p53 (Homo sapiens) (P04637 whole entry, looked up): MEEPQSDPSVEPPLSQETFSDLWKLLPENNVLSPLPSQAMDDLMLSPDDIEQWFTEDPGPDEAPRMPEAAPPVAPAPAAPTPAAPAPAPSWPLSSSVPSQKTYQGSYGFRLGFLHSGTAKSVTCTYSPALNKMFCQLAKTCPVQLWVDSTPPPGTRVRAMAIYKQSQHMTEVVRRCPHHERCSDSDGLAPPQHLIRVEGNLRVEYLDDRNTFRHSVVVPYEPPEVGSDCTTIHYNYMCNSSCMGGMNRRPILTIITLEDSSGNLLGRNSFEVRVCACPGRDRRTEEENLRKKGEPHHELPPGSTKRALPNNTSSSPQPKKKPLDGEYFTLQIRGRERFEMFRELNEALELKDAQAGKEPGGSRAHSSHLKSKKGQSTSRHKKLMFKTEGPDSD
smiles,measurement,setting,value
CCCCCCCCCC[N+](C)(C)CCCCCCCCCC,AC50,[1],82.5 µM (active)
same,outcome,[2],inactive
same,AC50,[3],75 µM (active)
same,outcome,[4],inactive
same,outcome,[5],inactive
same,AC50,[6],80.9 µM (active)
same,outcome,[7],inactive
same,outcome,[8],inactive
same,AC50,"TIMP1, TIMP1 (gene 7076)",10.3 µM (active)
same,AC50,[9],79.3 µM (active)
same,AC50,[10],24.5 µM (active)
same,outcome,[11],inactive
same,outcome,[12],inactive
same,AC50,[13],50 µM (active)
same,outcome,[14],inactive
same,AC50,[15],36.6 µM (active)
same,AC50,[16],18.5 µM (active)
same,AC50,[17],36.4 µM (active) and 33.1 µM (active)
same,AC50,[18],65.1 µM (active) and 39.6 µM (active)
CN(C)c1nc(=O)n(C2CCCCC2)c(=O)n1C,outcome,[1],inactive
same,outcome,[2],inactive
same,outcome,[3],inactive
same,outcome,[4],inactive
same,outcome,[5],inactive
same,outcome,[6],inactive
same,outcome,[7],inactive
same,outcome,[8],inactive
same,outcome,"TIMP1, TIMP1 (gene 7076)",inactive
same,outcome,[9],inactive
same,outcome,[10],inactive
same,outcome,[12],inactive
same,outcome,[13],inactive
same,outcome,[14],inactive
same,outcome,[15],inactive
CCOP(=S)(OCC)SCSC(C)(C)C,AC50,[1],18 µM (active)
same,outcome,[2],inactive
same,outcome,[3],inactive
same,outcome,[4],inactive
same,outcome,[5],inactive
same,AC50,[6],10.4 µM (active)
same,outcome,[7],inactive
same,outcome,[8],inactive
same,outcome,"TIMP1, TIMP1 (gene 7076)",inactive
same,outcome,[9],inactive
same,outcome,[10],inactive
same,outcome,[11],inactive
same,outcome,[12],inactive
same,outcome,[13],inactive
same,outcome,[14],inactive
same,outcome,[15],inactive
same,outcome,[16],inactive
same,outcome,[17],inactive
same,outcome,[18],inactive
Clc1ccc(Cl)cc1,outcome,[1],inactive
same,outcome,[2],inactive
same,outcome,[3],inactive
same,outcome,[4],inactive
same,outcome,[5],inactive
same,outcome,[6],inactive
same,outcome,[7],inactive
same,outcome,[8],inactive
same,outcome,"TIMP1, TIMP1 (gene 7076)",inactive
same,outcome,[9],inactive
same,outcome,[10],inactive
same,outcome,[11],inactive
same,outcome,[12],inactive
same,outcome,[13],inactive
same,outcome,[14],inactive
same,outcome,[15],inactive
same,outcome,[16],inactive
same,outcome,[17],inactive
same,outcome,[18],inactive
O=NN(c1ccccc1)c1ccccc1,outcome,[1],inactive
same,outcome,[2],inactive
same,outcome,[3],inactive
same,outcome,[4],inactive
same,outcome,[5],inactive
same,outcome,[6],inactive
same,outcome,[7],inactive
same,outcome,[8],inactive
same,outcome,"TIMP1, TIMP1 (gene 7076)",inactive
same,AC50,[9],80.2 µM (active)
same,outcome,[10],inactive
same,outcome,[11],inactive
same,outcome,[12],inactive
same,outcome,[13],inactive
same,outcome,[14],inactive
same,outcome,[17],inactive
same,outcome,[18],inactive
O=C(NC(=O)c1c(F)cccc1F)Nc1cc(Cl)c(OC(F)(F)C(F)F)c(Cl)c1,outcome,[1],inactive
same,outcome,[2],inactive
same,outcome,[3],inactive
same,AC50,[4],9.92 µM (active)
same,outcome,[5],inactive
same,outcome,[6],inactive
same,outcome,[7],inactive
same,outcome,[8],inactive
same,outcome,"TIMP1, TIMP1 (gene 7076)",inactive
same,outcome,[9],inactive
same,AC50,[10],9.92 µM (active)
same,outcome,[11],inactive
same,outcome,[12],inactive
same,outcome,[13],inactive
same,outcome,[14],inactive
same,outcome,[15],inactive
same,outcome,[16],inactive
same,outcome,[17],inactive
same,outcome,[18],inactive
